PubChem BioAssay (Tox21)
Inconclusive results are not listed. Where a call stands in place of a potency, no number is given. The source made the active and inactive calls. Calls come from the whole dose curve; as a rule, active = well fitted curve in the direction sought with a large enough effect in the repeat runs; inconclusive = weak or mixed curves; inactive = no such curve, though single readings can be large; an effect the other way counts as inactive or inconclusive.

Test: qHTS RealTime-Glo MT Cell Viability Assay in HepG2 cells - 32 hour (AID 1224877); note: nearly all actives have a fitted effect of over 55% in size
Details: RealTime-Glo luminescence; series mostly up to 76.8 µM
How it was run: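 Real-time, nonlytic viability: 600 HepG2 cells/well mixed with NanoLuc enzyme plus prosubstrate; 5 h settle, compound (DMSO) added by pintool; luminescence monitored over 40 h at 37 C.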

Structure (SMILES)	outcome	activity change, negative = cytotoxic
CC(=O)Nc1ccc(OCCOCCOc2ccc(NC(C)=O)cc2)cc1	inactive	
CC(C)OC(=O)C(C(=O)OC(C)C)=C1SC=CS1	inactive	
COC(=O)N/N=C/c1c[n+]([O-])c2ccccc2[n+]1[O-]	inactive	
C=CCCCCCCCCOC(C)=O	inactive	
CC(=O)c1ccc2ccc3ccccc3c2c1	inactive	
CN(C)CCCN(C)C		0.21% [at 6.97 µM] (inactive)
CCCCCCCC(=O)N(C)C	inactive	
CC(=O)c1c(C)cc(C(C)(C)C)cc1C	inactive	
CCOC(=O)COc1ccc2c(C)c(CCN(CC)CC)c(=O)oc2c1Cl	inactive	
O=C(OOC(=O)c1ccccc1)c1ccccc1	inactive	
COc1ccc(Cl)cc1C	inactive	
Clc1ccc2c(c1)Nc1ccccc1S2	inactive	
N[C@H]1C(O)O[C@H](CO)[C@@H](O)[C@@H]1O (some centres not stated)	inactive	
O=C1Nc2ccccc2C1=O	inactive	
CN(C)c1ccncc1	inactive	
CN(C)CCc1c[nH]c2ccc(C[C@H]3COC(=O)N3)cc12	inactive	
CCCCS	inactive	
C[C@@H](CN1CC(=O)NC(=O)C1)N1CC(=O)NC(=O)C1	inactive	
CCCCOCCCC	inactive	
N=C(N)N	inactive	
CCCC(=O)C(CC)Sc1ccoc1C (configuration not stated)	inactive	
CCCCC(CC)COC(=O)CC#N (configuration not stated)	inactive	
CC/C=C\CCCCCCCCCCOC(C)=O	inactive	
Cc1ccc(OC(=O)CC(C)C)cc1	inactive	
CCN1CCN(C(=O)N[C@@H](C(=O)N[C@@H]2C(=O)N3[C@@H]2SC(C)(C)[C@H]3C(=O)O)c2ccccc2)C(=O)C1=O	inactive	
COc1cc2nc(N3CCN(C(=O)C4CCCO4)CC3)nc(N)c2cc1OC (configuration not stated)	inactive	
CC(C)C[P+](C)(CC(C)C)CC(C)C	inactive	

Test: A CellTox Green Cytotoxicity Assay to monitor cytotoxicity in HepG2 cells - 24 hour (AID 1224878); note: nearly all actives have a fitted effect of over 45% in size; note: potency is the fitted concentration of half-maximal effect
Details: CellTox Green fluorescence; series mostly up to 76.8 µM
How it was run: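 Continuous culture of HepG2 cells with a membrane-impermeant DNA dye; rising fluorescence marks dead cells. Compound exposure lasted up to 40 h at 37 C, with reads every 8 h from 0 h.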

Structure (SMILES)	Potency	cytotoxicity
CCCC(C)C(O)CC (configuration not stated)	inactive	
CC(C)OC(=O)C(C(=O)OC(C)C)=C1SC=CS1	inactive	
COC(=O)N/N=C/c1c[n+]([O-])c2ccccc2[n+]1[O-]	23.9 µM (active)	
CN1CCN(C(=O)C2CCCCC2)CC1	inactive	
C=CCCCCCCCCOC(C)=O	inactive	
CC(=O)c1ccc2ccc3ccccc3c2c1	inactive	
CN(C)CCCN(C)C		-15.5% [at 6.97 µM] (inactive)
CC(=O)c1c(C)cc(C(C)(C)C)cc1C	34.7 µM (active)	
C=CC(C)(CCC=C(C)C)OC(=O)C(C)C (configuration not stated)	inactive	
CCOC(=O)COc1ccc2c(C)c(CCN(CC)CC)c(=O)oc2c1Cl	inactive	
O=C(OOC(=O)c1ccccc1)c1ccccc1	inactive	
COc1ccc(Cl)cc1C	inactive	
CCN(CC)CC(=O)Oc1ccc(NC(C)=O)cc1	inactive	
N[C@H]1C(O)O[C@H](CO)[C@@H](O)[C@@H]1O (some centres not stated)	inactive	
Cc1nnc(C(=O)NC(C)(C)c2nc(C(=O)NCc3ccc(F)cc3)c(O)c(=O)n2C)o1	inactive	
COC(=O)c1c(C)cc(O)c(C)c1O	inactive	
C[C@@H](CN1CC(=O)NC(=O)C1)N1CC(=O)NC(=O)C1	inactive	
CCOC(=O)[C@H](CCc1ccccc1)N[C@H]1CS[C@H](c2cccs2)CN(CC(=O)O)C1=O	inactive	
CCCCOCCCC	inactive	
N=C(N)N	inactive	
CCCCC(CC)COC(=O)CC#N (configuration not stated)	inactive	
CC/C=C\CCCCCCCCCCOC(C)=O	inactive	
CCN1CCN(C(=O)N[C@@H](C(=O)N[C@@H]2C(=O)N3[C@@H]2SC(C)(C)[C@H]3C(=O)O)c2ccccc2)C(=O)C1=O	inactive	
COc1cc(C(=O)NC2CCCNC2)cc(OC)c1OC (configuration not stated)	inactive	
CC(C)C[P+](C)(CC(C)C)CC(C)C	inactive	
